Results on 21 compounds are retold here after PubChem BioAssay (NCI).

Among the test systems are HCT-15 colon; HT29 colon; SNB-75 CNS; SNB-19 CNS; U251 CNS; PC-3 prostate; UACC-62 melanoma; LOX IMVI melanoma; SK-MEL-28 melanoma; SK-MEL-5 melanoma.
What all share (experiment): NCI-60 one-dose screen, 48 h (100 = growth as untreated, 0 = no growth, -100 = all killed)
Common to all, as to details: 10 µM unless noted

About 83,000 compounds went through this panel and 20% of them were active in at least one assay; those are over-represented in the sample as a whole.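 Assay: single dose, 48 h. Readout: percent growth (0 = no net growth; negative = cell death). Active: <10.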 Values without a mark were called inactive. Activity calls are given as the source filed them.

As to `O=C(CC1(O)C(=O)N(Cc2ccccc2)c2ccccc21)c1ccc(C(=O)NCC2CCC3(CC2)OOC2(CCCCC2)OO3)cc1` (configuration not stated), the growth in the assay with HCT-15 colon was 0.81% (active); in the assay with HT29 colon it was -51.6% (active); in the assay with SNB-75 CNS, -75.6% (active); in the assay on SNB-19 CNS, 20.3%; with U251 CNS, -77.2% (active); with PC-3 prostate, -61% (active). In addition, the results for the growth with UACC-62 melanoma, in the assay with LOX IMVI melanoma and with SK-MEL-28 melanoma were 0.976% (active), -84.1% (active) and 63.1%, respectively.

Take `CNC(=O)Oc1ccc(N(C)C)cc1C(C)C`: the growth in the assay with HCT-15 colon is 102%; with HT29 colon, 98.2%; with SNB-75 CNS, 66.5%; with SNB-19 CNS, 101%; with U251 CNS, 101%; in the assay on SK-MEL-5 melanoma, 99.4%. The figures for the growth in the assay on UACC-62 melanoma, in the assay with LOX IMVI melanoma and in the assay with SK-MEL-28 melanoma were 102%, 105% and 101%, respectively.

On to `Cc1c2cc(Cl)c3ccccc3c2c[n+]2ccccc12`, for which the growth with HCT-15 colon was 103%; in the assay with HT29 colon it was 88.9%; with SNB-75 CNS, -15.7% (active); in the assay with SNB-19 CNS it was -26.3% (active); in the assay with U251 CNS, 0.443% (active); in the assay with SK-MEL-5 melanoma it was -43.5% (active). The growth in the assay with UACC-62 melanoma is 29.1%; in the assay on LOX IMVI melanoma it was 84.6%; in the assay with SK-MEL-28 melanoma it was -27.2% (active).

On to `COc1ccc(C(=O)c2sc3nc4c(cc3c2N)N2CCC4CC2)cc1OC`, for which the growth was 96.4% in the assay on HCT-15 colon; 105% with HT29 colon; 83.9% in the assay on SNB-75 CNS; 108% in the assay on SNB-19 CNS; 84.9% in the assay with U251 CNS; 48.2% with SK-MEL-5 melanoma. The growth is 89.9% in the assay with UACC-62 melanoma, 85.4% in the assay on LOX IMVI melanoma and 96.1% with SK-MEL-28 melanoma.

`COC(=O)[C@]12CCC(C)(C)C[C@H]1[C@H]1C(=O)C[C@@H]3[C@@]4(C)C[C@@]5(CC(C)(C)[C@@H]4CC[C@@]3(C)[C@]1(C)CC2)OO[C@@](C)(C(F)(F)F)O5`: the growth is 95.3% in the assay with HCT-15 colon; 102% with HT29 colon; 74.9% in the assay with SNB-75 CNS; 91.7% in the assay on SNB-19 CNS; 86.7% with PC-3 prostate; 99.5% with SK-MEL-5 melanoma. The figures for the growth in the assay on UACC-62 melanoma, in the assay with LOX IMVI melanoma and in the assay on SK-MEL-28 melanoma were 84.3%, 95.7% and 107%, respectively.

In the case of `O=C(N/N=C\c1ccc(N(CCCl)CCCl)cc1)c1cccc([N+](=O)[O-])c1`, the growth with HCT-15 colon was 98.7%; in the assay on SNB-75 CNS, 60%; with SNB-19 CNS, 77.3%; in the assay with U251 CNS, 73.9%; with PC-3 prostate, 89.1%; with SK-MEL-5 melanoma, 93.9%. In addition, the growth is 77.9% in the assay with UACC-62 melanoma, 83.4% with LOX IMVI melanoma and 108% in the assay with SK-MEL-28 melanoma.

For `C=CCCCCCCCCC(=O)[O-].C=CCCCCCCCCC(=O)[O-].[Zn+2]`, the growth in the assay on HCT-15 colon was 101%; with HT29 colon it was 105%; in the assay with SNB-75 CNS it was 103%; with U251 CNS it was 89%; in the assay on PC-3 prostate it was 85.7%; in the assay on SK-MEL-5 melanoma it was 113%. The values for the growth in the assay on UACC-62 melanoma, with LOX IMVI melanoma and with SK-MEL-28 melanoma were 99.4%, 90.5% and 104%, respectively.

In the case of `CC(C)[C@@H]1NC(=O)[C@]2(C)CSC(=N2)c2csc(n2)CNC(=O)C[C@@H](/C=C/CCS)OC1=O`, the growth in the assay on HCT-15 colon is 58.6%; in the assay on SNB-75 CNS, 29.1%; in the assay with SNB-19 CNS, 22.3%; with U251 CNS it was -62.1% (active); in the assay on PC-3 prostate, 17%; with SK-MEL-5 melanoma, -81.2% (active). Further, the growth in the assay on UACC-62 melanoma was -42.2% (active); in the assay with LOX IMVI melanoma, -93.1% (active); in the assay with SK-MEL-28 melanoma, 5.48% (active).

For the compound `CCOC(=O)CCC(NC(=O)C(Cc1ccc(N(CCCl)CCCl)cc1)NC=O)C(=O)OCC` (configuration not stated), the growth in the assay with HCT-15 colon was 36.3%; in the assay with HT29 colon, 62.3%; in the assay with SNB-75 CNS, 30.3%; in the assay with U251 CNS it was 48.4%; with PC-3 prostate it was 71.7%; in the assay on SK-MEL-5 melanoma, -70.1% (active). The growth in the assay on UACC-62 melanoma was -37.7% (active); with LOX IMVI melanoma, -78.3% (active); in the assay with SK-MEL-28 melanoma, -29.9% (active).

Consider `Clc1cccc(NCOOC2(OOCNc3cccc(Cl)c3)CCCCC2)c1`, for which the growth with HCT-15 colon is 70.2%; in the assay with HT29 colon, 74.5%; in the assay with SNB-19 CNS, 90.2%; with U251 CNS it was 61.4%; with PC-3 prostate, 77.6%; in the assay with SK-MEL-5 melanoma, 71.4%. The growth is 34.3% in the assay with UACC-62 melanoma, -86.1% (active) in the assay with LOX IMVI melanoma and 100% with SK-MEL-28 melanoma.

In the case of `CCOP(=O)(Nc1ccc2c(c1)/C(=N/NC(N)=S)c1ccccc1-2)OCC`, the growth is 96.5% in the assay on HCT-15 colon; 80.6% in the assay on SNB-75 CNS; 94.5% with SNB-19 CNS; 94.8% with U251 CNS; 94.4% in the assay with PC-3 prostate; 84.4% in the assay on SK-MEL-5 melanoma. Further, the growth in the assay with UACC-62 melanoma was 77.7%; with LOX IMVI melanoma it was 88.9%; in the assay with SK-MEL-28 melanoma, 116%.

Take `O=C1CN=C(c2ccc(Cl)cc2)c2sccc2N1`: the growth in the assay with HCT-15 colon was 98.6%; in the assay with HT29 colon, 100%; in the assay on SNB-19 CNS, 96.6%; in the assay with U251 CNS, 101%; in the assay with PC-3 prostate it was 98.6%; with SK-MEL-5 melanoma, 99.5%. Also, the growth in the assay with UACC-62 melanoma is 91.6%; in the assay with LOX IMVI melanoma it was 95.3%; with SK-MEL-28 melanoma, 105%.

`CCN(CC)c1ccc2c(c1)OC(N)=C(C#N)C2c1cc(OC)c2c(c1)OCO2` (configuration not stated): the growth in the assay with HCT-15 colon is 16.1%; in the assay on HT29 colon, -9.44% (active); in the assay on SNB-19 CNS, 40.1%; in the assay with U251 CNS, 12.5%; in the assay with PC-3 prostate, 30.9%; with SK-MEL-5 melanoma it was -29.6% (active). Besides, the growth in the assay on UACC-62 melanoma is 31.8%; in the assay on LOX IMVI melanoma it was 23.2%; in the assay on SK-MEL-28 melanoma, 72.2%.

As to `C1CCC([PH+](C2CCCCC2)C2CCCCC2[PH+](C2CCCCC2)C2CCCCC2)CC1.[Au].[CH-]1CCCCC1CC1CCCC[N-]1` (configuration not stated), the growth was -36.9% (active) with HCT-15 colon; 1.89% (active) in the assay with HT29 colon; -89% (active) in the assay on SNB-19 CNS; -78.1% (active) in the assay on U251 CNS; -22.2% (active) in the assay on PC-3 prostate; -99.8% (active) in the assay with SK-MEL-5 melanoma. Also, the growth with UACC-62 melanoma is -71% (active); in the assay with LOX IMVI melanoma, -97.2% (active); in the assay on SK-MEL-28 melanoma, -70.5% (active).

For the compound `C/C1=C/C(=O)O[C@@H]2C[C@@H](CC[C@H](C)/C=C\C=C\CC1)O[C@@](O)([C@@H]1CSC(=O)N1CO)C2`, the growth with HCT-15 colon was 46.6%; in the assay on HT29 colon, 8.8% (active); in the assay on SNB-75 CNS it was -41.5% (active); with U251 CNS it was 5.44% (active); with SK-MEL-5 melanoma, 29.5%; with UACC-62 melanoma, 29.2%. Besides, the growth is 7.38% (active) with LOX IMVI melanoma and -31.7% (active) with SK-MEL-28 melanoma.

`COc1ccc(/C=C\c2cc(OC)c(OC)c(OC)c2)cc1NS(=O)(=O)c1ccc(Cl)cc1`: the growth in the assay with HCT-15 colon was 54.2%; in the assay on HT29 colon, 75.7%; with SNB-19 CNS, 87.2%; in the assay with U251 CNS, 77.8%; in the assay with PC-3 prostate, 42.7%; in the assay with SK-MEL-5 melanoma it was 51.6%. Also, the growth with UACC-62 melanoma is 45.1%; with LOX IMVI melanoma, 71.3%; in the assay on SK-MEL-28 melanoma it was 53%.

As for `O=C(Nc1ccc([As]=[As]c2ccc(NC(=O)c3ccccc3)cc2)cc1)c1ccccc1` (configuration not stated), the growth in the assay with HCT-15 colon was -79.6% (active); in the assay on HT29 colon, -35.7% (active); in the assay on SNB-75 CNS it was -97% (active); in the assay with U251 CNS, -78.6% (active); in the assay on PC-3 prostate it was -86.2% (active); in the assay with SK-MEL-5 melanoma, -99.6% (active). The growth is -52.2% (active) in the assay on LOX IMVI melanoma and -94% (active) in the assay with SK-MEL-28 melanoma.

For the compound `COc1cc2c(=O)n(C3CCCCCCC3)c3c4cc[nH]c4ncc3c2cc1OC`, the growth in the assay with HCT-15 colon was 62.4%; in the assay on HT29 colon, 66.8%; in the assay on SNB-19 CNS it was 55.2%; in the assay with U251 CNS it was 12.7%; in the assay with PC-3 prostate, 65.8%; with SK-MEL-5 melanoma, 64.2%. The growth with UACC-62 melanoma is 89.1%; in the assay with LOX IMVI melanoma it was 41.5%; with SK-MEL-28 melanoma, 85.5%.

For `COc1ccc(C/C(C)=C(\c2ccc(OCCN3CCOCC3)cc2)c2ccc(OC(=O)Cc3ccccc3)cc2)cc1`, the growth was -23.7% (active) in the assay with HCT-15 colon; -89.7% (active) in the assay on HT29 colon; 13.8% in the assay with SNB-19 CNS; -97.3% (active) with U251 CNS; -1% (active) with PC-3 prostate; -91.9% (active) in the assay with SK-MEL-5 melanoma. Moreover, the figures for the growth with UACC-62 melanoma, with LOX IMVI melanoma and in the assay on SK-MEL-28 melanoma were -87.7% (active), -94.1% (active) and -80.6% (active), respectively.

Take `O=C1C=C2C(=CCOC2O)O1` (configuration not stated): the growth with HCT-15 colon is -8.81% (active); in the assay on HT29 colon, -24.3% (active); in the assay with SNB-19 CNS, 84.1%; in the assay with U251 CNS, 74.8%; in the assay with PC-3 prostate, 33.9%; in the assay on SK-MEL-5 melanoma, 78.7%. The growth in the assay with UACC-62 melanoma was -14.2% (active); with LOX IMVI melanoma, 1.42% (active); with SK-MEL-28 melanoma, 37.7%.

As for `O=C1C(N2CC2)=C(N2CC2)C(=O)C(N2CC2)=C1N1CC1`, the growth is 2.19% (active) with HCT-15 colon; 2.38% (active) in the assay with HT29 colon; -52.6% (active) with SNB-75 CNS; -63.6% (active) in the assay on U251 CNS; 7.53% (active) in the assay with PC-3 prostate; -76.7% (active) in the assay with SK-MEL-5 melanoma. Besides, the growth with UACC-62 melanoma was -84.6% (active); in the assay on LOX IMVI melanoma, -61.5% (active); in the assay on SK-MEL-28 melanoma, -51.8% (active).
